Assay results reported in PubChem BioAssay (Tox21).
Where “and” joins values, the source holds several entries; their conditions need not be identical. Equal values may be shown once. Records with an inconclusive call do not appear. Where a structure was tested more than once in an assay, its records may differ in their call. Calls of active or inactive are those of the source. Unless noted, calls come from the whole dose curve; as a rule, active = well fitted curve in the direction sought with a large enough effect in the repeat runs; inconclusive = weak or mixed curves; inactive = no such curve, though single readings can be large; an effect the other way counts as inactive or inconclusive.

How the values were obtained:
[1] = qHTS assay to identify small molecule agonists of the RXR signaling pathway - cell viability counter screen (AID 1159529); note: nearly all actives have a fitted effect of over 50% in size; note: potency is the fitted concentration of half-maximal effect
How it was run: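 In this parallel viability measure, GeneBLAzer RXR-alpha HEK 293T cells (2% charcoal-stripped FBS) were given a 5 hr preincubation, treated with compounds 16 hr at 37 C, and read by CellTiter-Glo luminescence.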

[2] = qHTS assay to identify small molecule antagonists of the retinoid acid receptor (RAR) signaling pathway - cell viability counter screen (AID 1159551); note: nearly all actives have a fitted effect of over 35% in size
How it was run: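 Following overnight attachment, C3RL4 reporter cells received DMSO-dissolved compounds and then retinol (1 uM final). Six hours later at 37 C, ATP content was measured by CellTiter-Glo luminescence.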

[3] = qHTS assay to identify small molecule antagonists of the estrogen related receptor (ERR) signaling pathway - cell viability counter screen (AID 1224818);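 note: viability measured after 17.5 h of compound exposure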
How it was run: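 Here, ERR cells are plated at 2,000 cells per well, allowed 6 h to attach, and treated with compounds in DMSO for 17.5 h at 37 C. CellTiter-Fluor is then added and fluorescence read after 30 min.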

[4] = qHTS assay to identify small molecule antagonists of the estrogen related receptor signaling pathway with the pleiotropic PPARgamma coactivator (PGC) cell viability counter screen (AID 1224822;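 note: viability read after 17.5 h compound exposure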)
How it was run: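 qHTS format, DMSO compound stocks pin-transferred onto PGC/ERR cells 6 h after plating; 17.5 h exposure at 37 C, then CellTiter-Fluor fluorescence.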

[5] = qHTS assay to identify small molecule antagonists of the estrogen related receptor (ERR) signaling pathway from Tox21 library - cell viability counter screen (AID 1224834); note: nearly all actives have a fitted effect of over 30% in size; note: potency is the fitted concentration of half-maximal effect
How it was run: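 Viability readout (CellTiter-Fluor fluorescence, 30 min at 37 C) multiplexed with the ERR assay; cells treated 17.5 h at 37 C with compounds delivered in DMSO.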

[6] = target: Luciferin 4-monooxygenase (Photinus pyralis) (UniProt P08659); test: qHTS assay to identify small molecule inhibitors of firefly luciferase (AID 1224835); note: nearly all actives have a fitted effect of over 25% in size; note: potency is the fitted concentration of half-maximal effect
Sequence of Luciferin 4-monooxygenase (Photinus pyralis) (P08659 whole entry, looked up): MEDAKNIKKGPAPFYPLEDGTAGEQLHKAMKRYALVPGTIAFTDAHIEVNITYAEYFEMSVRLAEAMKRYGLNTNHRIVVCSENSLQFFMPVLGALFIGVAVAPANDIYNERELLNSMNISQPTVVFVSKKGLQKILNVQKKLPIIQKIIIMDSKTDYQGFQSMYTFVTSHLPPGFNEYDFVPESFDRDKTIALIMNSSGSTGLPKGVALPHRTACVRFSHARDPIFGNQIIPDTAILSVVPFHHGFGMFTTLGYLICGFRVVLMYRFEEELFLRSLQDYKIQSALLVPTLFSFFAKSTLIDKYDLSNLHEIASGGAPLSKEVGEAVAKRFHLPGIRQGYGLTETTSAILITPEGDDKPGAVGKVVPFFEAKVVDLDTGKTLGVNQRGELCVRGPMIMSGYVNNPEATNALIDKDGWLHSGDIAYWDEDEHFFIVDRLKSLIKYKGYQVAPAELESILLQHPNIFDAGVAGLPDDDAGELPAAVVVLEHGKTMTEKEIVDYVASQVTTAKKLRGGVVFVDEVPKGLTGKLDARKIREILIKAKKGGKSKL
How it was run: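 Quantitative HTS format; KM concentrations of both substrates. Purified P. pyralis FLuc activity quantified from luminescence images.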

[7] = qHTS assay to identify small molecule agonists of the constitutive androstane receptor (CAR) signaling pathway - cell viability counter screen (AID 1224836); note: nearly all actives have a fitted effect of over 45% in size; note: potency is the fitted concentration of half-maximal effect
How it was run: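 Using CellTiter-Fluor, viability of HepG2 cells harbouring hCAR and CYP2B6-2.2kb was measured following 23 h incubation with a 15-concentration compound series plus PK11195 (0.75 uM final).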

[8] = qHTS assay to identify small molecule antagonists of the constitutive androstane receptor (CAR) signaling pathway - cell viability counter screen (AID 1224837); note: nearly all actives have a fitted effect of over 45% in size; note: potency is the fitted concentration of half-maximal effect
How it was run: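 Fluorescence from CellTiter-Fluor served as the viability signal. Human hepatoma HepG2 cells stably bearing hCAR and CYP2B6-2.2kb received compound plus CITCO (50 nM final) for 23 hr.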

[9] = target: Nuclear receptor subfamily 1 group I member 3 (Homo sapiens) (UniProt Q14994); test: qHTS assay to identify small molecule antagonists of the constitutive androstane receptor (CAR) signaling pathway (AID 1224838);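 note: HepG2 cells stably expressing hCAR with CYP2B6 luciferase reporter stimulated by CITCO; nearly all actives have a fitted effect of over 40% in size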; note: potency is the fitted concentration of half-maximal effect
Sequence of Nuclear receptor subfamily 1 group I member 3 (Homo sapiens) (Q14994 whole entry, looked up): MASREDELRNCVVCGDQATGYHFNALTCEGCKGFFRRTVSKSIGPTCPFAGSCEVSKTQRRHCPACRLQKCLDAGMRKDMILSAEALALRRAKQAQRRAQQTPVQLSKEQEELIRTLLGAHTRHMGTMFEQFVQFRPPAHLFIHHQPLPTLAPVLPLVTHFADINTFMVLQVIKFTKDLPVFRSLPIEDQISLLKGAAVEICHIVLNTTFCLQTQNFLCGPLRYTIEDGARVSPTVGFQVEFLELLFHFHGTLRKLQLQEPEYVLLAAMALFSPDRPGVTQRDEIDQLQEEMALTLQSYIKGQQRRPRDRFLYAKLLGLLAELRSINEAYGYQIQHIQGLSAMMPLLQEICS
How it was run: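 Quantitative HTS in double-stable HepG2-CYP2B6-hCAR cells. After 4 h plating, cells get compound (15 concentrations) and CITCO at 50 nM final, incubate 24 h at 37 C, then ONE-Glo luminescence is read.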

[10] = target: Nuclear receptor subfamily 1 group I member 3 (Homo sapiens) (UniProt Q14994); test: qHTS assay to identify small molecule agonists of the constitutive androstane receptor (CAR) signaling pathway (AID 1224839); note: nearly all actives have a fitted effect of over 15% in size; note: potency is the fitted concentration of half-maximal effect;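 for activation: HepG2 cells stably carrying human CAR and a CYP2B6 luciferase reporter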
How it was run: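 Double-stable HepG2 cells (hCAR, CYP2B6-2.2kb) seeded 4 h before compound addition. Exposure 24 h with 0.75 uM PK11195 final. Luciferase detected by ONE-Glo.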

[11] = qHTS assay to identify small molecule antagonists of the estrogen related receptor signaling pathway with the pleiotropic PPARgamma coactivator (PGC) from Tox21 10K library - cell viability counter screen (AID 1224840; active = well fitted cell-killing curve with a large enough effect in the repeat runs, not every such curve was filed as active; note: nearly all actives have a fitted effect of over 40% in size; note: potency is the fitted concentration of half-maximal effect)
How it was run: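 Compounds in DMSO, alongside positive and negative controls, were pinned onto PGC/ERR cells (2,000 per well). Exposure lasted 17.5 hours at 37 C, followed by a 30-minute CellTiter-Fluor incubation and fluorescence reading.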

[12] = target: Thyrotropin receptor (Homo sapiens) (UniProt P16473); test: qHTS assay to identify small molecule agonists of the thyroid stimulating hormone receptor (TSHR) signaling pathway (AID 1224843; calls by dose curve; note: nearly all actives have a fitted effect of over 45% in size)
Sequence of Thyrotropin receptor (Homo sapiens) (P16473 whole entry, looked up): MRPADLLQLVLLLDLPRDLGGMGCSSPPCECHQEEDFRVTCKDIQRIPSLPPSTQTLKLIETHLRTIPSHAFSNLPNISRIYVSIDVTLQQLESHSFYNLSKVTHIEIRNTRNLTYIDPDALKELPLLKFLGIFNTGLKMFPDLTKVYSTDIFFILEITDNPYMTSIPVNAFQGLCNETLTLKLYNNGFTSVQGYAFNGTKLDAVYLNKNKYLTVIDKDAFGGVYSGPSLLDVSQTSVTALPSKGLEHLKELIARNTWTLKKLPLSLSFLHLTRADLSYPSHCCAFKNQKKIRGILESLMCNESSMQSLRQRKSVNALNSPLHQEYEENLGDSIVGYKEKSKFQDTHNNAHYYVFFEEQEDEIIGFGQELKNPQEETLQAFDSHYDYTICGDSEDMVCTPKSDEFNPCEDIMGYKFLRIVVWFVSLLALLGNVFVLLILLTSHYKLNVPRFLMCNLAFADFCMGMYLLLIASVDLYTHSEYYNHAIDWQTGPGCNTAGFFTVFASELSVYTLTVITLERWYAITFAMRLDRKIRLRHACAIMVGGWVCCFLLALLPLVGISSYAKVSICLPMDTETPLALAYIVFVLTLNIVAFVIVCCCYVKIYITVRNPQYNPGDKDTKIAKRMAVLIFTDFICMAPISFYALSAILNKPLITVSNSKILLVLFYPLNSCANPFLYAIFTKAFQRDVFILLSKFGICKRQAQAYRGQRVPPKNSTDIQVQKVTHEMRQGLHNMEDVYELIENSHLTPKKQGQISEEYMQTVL
How it was run: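 TSHR-expressing HEK293 cells (800 per well) were exposed to compounds for 30 min at room temperature. cAMP was then detected by HTRF competition with cAMP-d2 and anti-cAMP cryptate, read after 1 h at room temperature. Fifteen concentrations, triplicate.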

[13] = qHTS assay to identify small molecule antagonists of the retinoic acid receptor (RAR) signaling pathway (AID 1159552; note: nearly all actives have a fitted effect of over 50% in size)
How it was run: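 C3RL4 RARE-luc cells, overnight plating; retinol 1 uM final added right after compound; 6 hr 37 C; luciferase read at 30 min RT.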

[14] = qHTS assay to identify small molecule agonists of the retinoic acid receptor (RAR) signaling pathway (AID 1159553); details: C3RL4 RARE luciferase reporter, agonist, 6 h; activation: at 73.3 µM (top of the series) unless noted; note: potency is the fitted concentration of half-maximal effect
How it was run: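 Cell line C3RL4, RARE luciferase reporter. Treatment: compounds in DMSO, 6 hr, 37 C, 5% CO2, after overnight plating. Detection: luminescence, 30 min RT after reagent.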

[15] = qHTS assay to identify small molecule antagonists of the estrogen related receptor signaling pathway with the pleiotropic PPARgamma coactivator (PGC) from Tox21 10K library (AID 1224841; call rule not given here; note: actives are mostly falling curves and most rising ones were filed inactive; nearly all actives have a fitted effect of over 50% in size; note: potency is the fitted concentration of half-maximal effect)
How it was run: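 Compound exposure ran 18 hours at 37 C in PGC/ERR cells (2,000/well) that had first rested 6 hours in a 37 C/5% CO2 incubator. Luciferase activity was then detected with One-Glo after a 30-minute room-temperature step.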

[16] = qHTS assay to identify small molecule agonists of the estrogen related receptor signaling pathway with the pleiotropic PPARgamma coactivator (PGC) from Tox21 10K library (AID 1224842); note: nearly all actives have a fitted effect of over 15% in size
How it was run: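 PGC/ERR reporter cells (NTP line) were seeded 2,000 per well, rested 6 h at 37 C/5% CO2, then pin-dosed with compounds in DMSO for 18 h at 37 C; luciferase read by One-Glo luminescence after 30 min at room temperature.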

[17] = qHTS assay to identify small molecule agonists of the estrogen related receptor (ERR) signaling pathway (AID 1224820)
How it was run: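 ERR reporter cells (NTP line) plated 2,000/well, incubated 6 h at 37 C/5% CO2, then pinned with compounds in DMSO and held 18 h at 37 C. One-Glo added; luminescence read after 30 min at room temperature.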

[18] = tested on: estrogen-related receptor alpha (ERRalpha) with PGC-1alpha coactivator, human; test: qHTS assay to identify small molecule antagonists of the estrogen related receptor signaling pathway with the pleiotropic PPARgamma coactivator (PGC) (AID 1224821; calls by dose curve;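 note: lower luminescence signal means antagonism of PGC/ERR signalling; nearly all actives have a fitted effect of over 50% in size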)
How it was run: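 Cells engineered for PGC/ERR signalling (line from NTP) were plated 6 h at 37 C/5% CO2, then exposed to DMSO-dissolved compound for 18 h at 37 C. Luciferase activity was read by One-Glo luminescence after 30 min at room temperature.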

[19] = qHTS assay to identify small molecule agonists of the estrogen related receptor signaling pathway with the pleiotropic PPARgamma coactivator (PGC) (AID 1224823)
How it was run: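 PGC/ERR reporter cells were seeded, rested 6 h at 37 C/5% CO2, then exposed to compounds in DMSO by pin transfer for 18 h at 37 C. Luciferase activity was read as luminescence after One-Glo reagent and 30 min at room temperature.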

Measured: Potency

C[N+](C)(C)CCO
not listed: [13] | [14] | [15] | [16] | [17] | [18] | [19]
inactive: all other assays above

CCCCCCCC/C=C\CCCCCCCC(=O)O
inactive: [1] | [2] | [13] | [14] | [5] | [7] | [8] | [11] | [12]
active: [6] 71.4 µM

Nc1ccc2c(c1)C(=O)c1ccccc1C2=O
inactive: [1] | [2] | [13] | [7] | [8] | [9] | [11]
active: [14] 338 nM and 273 nM | [6] 2.78 µM and 2.52 µM | [10] 1.34 µM and 969 nM

CC(=O)OC(C)C
inactive: [1] | [2] | [13] | [14] | [5] | [6] | [7] | [8] | [11] | [12]

COc1ccc(C(=O)c2ccccc2O)c(O)c1
not listed: [3] | [4] | [10] | [17] | [18] | [19]
inactive: all other assays above

CC1(C)O[C@@H]2C[C@H]3[C@@H]4C[C@H](F)C5=CC(=O)C=C[C@]5(C)[C@@]4(F)[C@@H](O)C[C@]3(C)[C@]2(C(=O)CO)O1
inactive: [1] | [2] | [13] | [14] | [5] | [6] | [7] | [8] | [11] | [12]

CN(C)CCCN1c2ccccc2Sc2ccc(Cl)cc21
active: [1] 43.6 µM | [5] 54.5 µM and 26.6 µM | [7] 48.6 µM | [8] 54.5 µM | [11] 48.6 µM and 26.6 µM
inactive: [2] | [17] | [18] | [19] | [10] | [15] | [16] | [12]

CC(=O)O[C@]1(C(C)=O)CC[C@H]2[C@@H]3C=C(C)C4=CC(=O)CC[C@]4(C)[C@H]3CC[C@@]21C
active: [5] 54.5 µM | [15] 24.3 µM
inactive: [1] | [2] | [6] | [7] | [8] | [11] | [16] | [12]

O=C(CCCN1CCC(O)(c2ccc(Cl)cc2)CC1)c1ccc(F)cc1
inactive: [2] | [3] | [4] | [12]
54.5 µM (active) and inactive: [11]
active: [7] 61.1 µM | [8] 54.5 µM
27.5 µM (active) and inactive: [1]
61.1 µM (active) and inactive: [5]

CC(C)[C@@H]1CC[C@@H](C)CC1=O
inactive: [1] | [2] | [5] | [6] | [7] | [8] | [11] | [12]

Cc1ccc(C(C)(C)C)c(O)c1
47.4 µM (active) and inactive: [1]
inactive: [5] | [6] | [7] | [8] | [10] | [11] | [15] | [16]
active: [9] 59.1 µM

CCCCCC=O
not listed: [3] | [4] | [13] | [14] | [17] | [18] | [19]
inactive: all other assays above

O=S1(=O)CCCO1
inactive: [1] | [2] | [5] | [6] | [7] | [8] | [9] | [10] | [11] | [12]

CCC(=O)O[C@H]1[C@H](O[C@@H]2[C@@H](C)[C@H](O[C@H]3C[C@@](C)(OC)[C@@H](O)[C@H](C)O3)[C@@H](C)C(=O)O[C@H](CC)[C@@](C)(O)[C@H](O)[C@@H](C)C(=O)[C@H](C)C[C@@]2(C)O)O[C@H](C)C[C@@H]1N(C)C
inactive: [1] | [2] | [5] | [6] | [7] | [8] | [11]

Oc1ccc(C(c2ccc(O)cc2)C(Cl)(Cl)Cl)cc1
inactive: [1] | [2] | [6] | [7] | [8]

c1ccc2ncccc2c1
inactive: [1] | [2] | [5] | [6] | [7] | [8] | [9] | [10] | [11] | [12]

COc1cc([C@H]2Oc3cc([C@H]4Oc5cc(O)cc(O)c5C(=O)[C@@H]4O)ccc3O[C@@H]2CO)ccc1O
48.4 µM (active) and inactive: [5]
inactive: [1] | [2] | [6] | [7] | [8] | [15] | [16]
54.3 µM (active) and inactive: [11]

O=C1CCc2ccccc2O1
inactive: [1] | [2] | [5] | [6] | [7] | [8] | [11] | [15] | [16] | [12]

CN(Cc1cnc2nc(N)nc(N)c2n1)c1ccc(C(=O)N[C@@H](CCC(=O)O)C(=O)O)cc1
active: [9] 48.6 nM and 75 nM
not listed: [1] | [5] | [15] | [16] | [17] | [18] | [19]
inactive: all other assays above

COC(=O)C(C)Oc1ccc(Oc2ncc(C(F)(F)F)cc2Cl)cc1 (configuration not stated)
active: [15] 78 µM
not listed: [3] | [4] | [13] | [14] | [17] | [18] | [19]
inactive: all other assays above

CC(=O)Oc1ccc(C(c2ccc(OC(C)=O)cc2)c2ccccn2)cc1
inactive: [1] | [2] | [5] | [6] | [7] | [8] | [11] | [12]

CC1(C)OC(=O)NC1=O
not listed: [3] | [4] | [13] | [14] | [17] | [18] | [19]
inactive: all other assays above
